Bioassay records deposited in PubChem BioAssay by several laboratories.
The list is not random: actives were taken first. Their share in the collection is about 3.7%.
PfHsp90 yeast 2 = growth inhibition of yeast expressing Plasmodium Hsp90; S. cerevisiae expressing PfHsp90, BacTiter-Glo ATP, 48 h; yeast lacking PDR1 and PDR3 efflux regulators; inhibition, % at 9.4 µM; 310,000 tested, 0.32% active;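 active means every replicate shows inhibition above about 80%, whatever the replicate mean, limit read from the data; inconclusive means mean inhibition reaches the set limit but some replicate falls short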;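 further: 0% = DMSO neutral controls and 100% = 20 µM radicicol positive controls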
tim23-1 inh = inhibits growth of tim23-1 mutant yeast | inhibition, % at 20 µM | S. cerevisiae tim23-1 growth, BacTiter-Glo luminescence, 24 h | AID 463212 | 330,000 tested, 1.3% active;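 active means growth inhibition of the mutant yeast at or above 50%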;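 further: temperature-sensitive mutant grown at 25 °C; plate controls were DMSO-treated mutant yeast for no effect and medium wells lacking yeast for full effect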
TIM10 inh = TIM10 yeast growth inhibition; S. cerevisiae TIM10 strain growth, BacTiter-Glo luminescence, 24 h; inhibition, % at 10 µM; 330,000 tested, 1.4% active;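 active means inhibition of 40% or more at the single tested concentration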;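 further: wild-type TIM10 isogenic control strain grown at permissive 25 °C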
Rce1 inh = yeast Ras-converting enzyme inhibition. Q03530. yeast membranes, quenched prenylated peptide cleavage fluorescence. calls only. 290,000 tested, 0.27% active;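 active means fall in fluorescence gain of 50% or more versus controls, with final raw signal at or below 3038400; inconclusive means same 50% fall but final raw signal above 3038400; inactive means fall in fluorescence gain under 50%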;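 further: plate controls were neutral control wells for no effect and wells lacking membranes for full effect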
Target sequence (Q03530 whole entry, looked up): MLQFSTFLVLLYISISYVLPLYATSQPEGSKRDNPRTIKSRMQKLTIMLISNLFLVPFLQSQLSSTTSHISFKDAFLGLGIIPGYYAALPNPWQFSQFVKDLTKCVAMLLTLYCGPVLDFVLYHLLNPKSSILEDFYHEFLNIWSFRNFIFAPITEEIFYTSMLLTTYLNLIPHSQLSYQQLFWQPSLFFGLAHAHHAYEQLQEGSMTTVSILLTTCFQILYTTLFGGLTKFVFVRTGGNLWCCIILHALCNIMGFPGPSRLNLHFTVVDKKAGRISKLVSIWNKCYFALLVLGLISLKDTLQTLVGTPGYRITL
tim10-1 inh = growth inhibitors of tim10-1 mutant yeast | S. cerevisiae tim10-1 ts strain growth, BacTiter-Glo, 24 h | inhibition, % at 20 µM | 330,000 tested, 2.2% active;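 active means inhibition of at least 40%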;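 further: mutant grown at 25 °C; 0% = DMSO wells with yeast and 100% = wells holding no yeast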
tim10-1 conf = confirmation of tim10-1 mutant yeast growth inhibitors. S. cerevisiae tim10-1 ts strain growth, BacTiter-Glo, 24 h. inhibition, % at 20 µM. 7,400 tested, 56% active. shares compounds with tim10-1 inh;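 active means inhibition of yeast growth at or above a set limit in either of two repeat tests at 20 µM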;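 further: tim10-1 mutant grown at permissive 25 °C to find synthetic lethal compounds; 0% = DMSO yeast wells and 100% = medium wells without yeast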
Active calls of the source: *; i = inactive; ? = inconclusive; · = no result given.

SMILES	PfHsp90 yeast 2	tim23-1 inh	TIM10 inh	Rce1 inh	tim10-1 inh	tim10-1 conf
Cc1ccc2cccc(NC(=S)NC(=O)c3ccnn3C)c2n1	-39	39	39	·	43*	29
COC(=O)COc1ccc(-c2nccc(-c3ccccn3)n2)cc1	20	19	30	i	43*	31*
Cc1cccc(NC(=S)N/C(=N/S(=O)(=O)c2ccccc2)c2ccccc2)c1	3	20	26	i	42*	14
Oc1ccc(Cl)cc1C=Nc1ccc(Br)cc1	33	23	12	i	21	·
CC1CCCC(C)N1/N=C/C=C/c1ccccc1[N+](=O)[O-] (configuration not stated)	-4	19	9	i	41*	13
CC(=O)NC1(c2ccccc2)CCN(c2cc(C)nc(-c3ccccc3)n2)CC1	·	14	-6	i	11	·
O=[N+]([O-])c1ccccc1/C=C/C=N/n1c(-c2ccccc2)n[nH]c1=S	28	29	36	i	42*	36*
Cc1cc(-c2ccc(C)c(S(=O)(=O)NCC3CCN(Cc4ccc(F)cc4)CC3)c2)on1	-11	-24	-11	i	42*	-81
Cc1ccc(S(=O)(=O)/N=C(/NC(=S)Nc2cccc(C)c2)c2ccccc2)cc1	-8	14	18	i	38	·
CCOc1ncccc1C(=O)OCC(=O)Nc1nnc(-c2ccccc2)o1	-1	5	-13	i	-6	·
Brc1ccccc1-c1nnc2sc(-c3ccc4c(c3)OCCO4)nn12	·	42	34	i	49*	24
CCCC(=O)Nc1ccc(NC(=O)C23CC4CC(CC(C4)C2)C3)cn1	-2	40	30	i	44*	33*
O=C(COc1ccc(-c2nnco2)cc1)NC1CCS(=O)(=O)C1 (configuration not stated)	·	-1	7	·	-10	·
O=C(N/N=C/c1ccc([N+](=O)[O-])o1)c1cc(-c2cccc(Br)c2)nc2ccccc12	-12	31	34	i	44*	25
O=C1CCCCC1Sc1nnc(Cc2cccs2)n1CCc1ccccc1 (configuration not stated)	-4	14	17	·	45*	24
COc1ccc(CCNC(=O)C2CCC(=O)N(CC3CCCCC3)C2)cc1 (configuration not stated)	2	13	0	i	25	·
COC(CNC(=O)c1cnn2c(C)c(Cc3ccccc3)c(C)nc12)OC	10	26	-2	i	40*	24
COc1ccc(Nc2ccccc2N)cc1	-11	36	27	i	47*	24
O=C(c1ccc2nc[nH]c2c1)N1CCN(c2cccc(C(F)(F)F)c2)CC1	9	34	28	i	37	·
COc1ccc(/C(N)=N/OC(=O)c2cccs2)cc1OC	24	23	25	i	66*	53*
COc1ccccc1CN1C(=O)[C@@H]2Cc3c([nH]c4ccccc34)C(C)(C)N2C1=O	0	6	19	i	-8	·
Clc1ccc(C2CC(c3cccs3)n3ncnc3N2)c(Cl)c1 (configuration not stated)	·	45	34	i	41*	25
CC1CC(N(C(=O)c2ccco2)c2ccccc2)c2ccccc2N1C(=O)c1ccco1 (configuration not stated)	8	27	16	·	27	·
CCOC(=O)/C=C/C(=O)Nc1cccc([N+](=O)[O-])c1	98*	38	36	i	56*	71*
Cc1ccc(C2/C(=C(/O)c3ccc4c(c3)CC(C)O4)C(=O)C(=O)N2CCCn2ccnc2)cc1 (configuration not stated)	16	6	4	i	7	·
SMILES	PfHsp90 yeast 2	tim23-1 inh	TIM10 inh	Rce1 inh	tim10-1 inh	tim10-1 conf
CC(C)(C)NC(=O)c1ccc(Sc2ccccc2)c([N+](=O)[O-])c1	54	27	16	i	42*	20
Clc1ccccc1C1Nc2cccc3cccc(c23)N1	-3	35	23	i	43*	34*
O=C(COC(=O)CCc1ccccc1)NC12CC3CC(CC(C3)C1)C2	·	32	14	i	43*	28
CCOc1ccc(C2C(C#N)=C(N)SC(N)=C2C#N)c(OCC)c1	-42	-4	4	i	16	·
CCOC(=O)C1CCCN(C2=NC(=O)/C(=C/c3ccc(OC)cc3OC)S2)C1 (configuration not stated)	-4	36	23	i	37	·
S=C(NC1CCCCC1)N1CCCCC1	4	2	-6	i	10	·
NC(=O)c1cccn1-c1ncc(C(F)(F)F)cc1Cl	14	7	4	i	-4	·
Cc1ccc(C)c(CN2C(=O)c3ccccc3S(=O)c3ccc(C(=O)N4CCN(c5ccccn5)CC4)cc32)c1 (configuration not stated)	4	-5	20	i	20	·
COc1ccccc1-n1cc2c([N+](=O)[O-])cc([N+](=O)[O-])cc2n1	4	45	31	i	49*	38*
Cc1cc(-c2nnnn2-c2ccc(F)cc2)no1	-12	2	16	i	13	·
CCCCOc1ccc(C(=O)C(CN2CCOCC2)c2ccccc2)cc1 (configuration not stated)	-14	1	34	i	44*	35*
COC(=O)/C=C/C(=O)Nc1cccc(C(F)(F)F)c1	7	41	32	i	47*	51*
O=C(Nc1ccc(Br)cc1)c1cccc2c1C(=O)N(C1CCCCC1)C2	14	40	-2	i	55*	9
CC(C)(C)NC(=O)CC1C[C@H](C(=O)N2CCOCC2)[C@@]2(CCC3CCCC3)c3[nH]c4ccccc4c3CCN2C1=O (some centres not stated)	-6	-3	16	·	6	·
CCCCn1c(NC(=S)Nc2ccccc2)nc2ccccc21	-100	29	23	i	34	·
CCCOc1ccc(C(=O)C(CN2CCCC2)c2ccccc2)cc1 (configuration not stated)	25	·	·	i	·	·
COc1cc(/C=N/O)ccc1Oc1ccc([N+](=O)[O-])cc1[N+](=O)[O-]	8	35	25	i	44*	38*
O=C(c1ccc(COc2ccccc2Br)cc1)N1CCCCCC1	-32	39	28	i	41*	27
CC(C)c1ccccc1NC(=S)NCCCn1ccnc1	-3	5	0	i	-6	·
CC(=O)c1ccc(C(=O)N2CCCC(CCC(=O)N(C)CCc3ccccn3)C2)s1 (configuration not stated)	28	7	-11	i	5	·
COc1ccc(S(=O)(=O)N2CCOCC2)cc1NC(=O)c1ccccc1C	12	-7	0	i	5	·
O=C(/C=C/c1ccco1)Nc1ccccc1N1CCCC1	7	40	39	i	53*	46*
